The structures appear in SMILES notation. Activity calls are given as the source filed them. Rule for the calls: active = hit-call score of the fitted dose curve at least 0.9, where 1 is the maximum; inactive = score below 0.9.

These results are taken from PubChem BioAssay AID2284062 (EPA ToxCast).

human CK1delta CK1 Kinase, CSNK1D (gene 1453), sequence (P48730 whole entry, looked up): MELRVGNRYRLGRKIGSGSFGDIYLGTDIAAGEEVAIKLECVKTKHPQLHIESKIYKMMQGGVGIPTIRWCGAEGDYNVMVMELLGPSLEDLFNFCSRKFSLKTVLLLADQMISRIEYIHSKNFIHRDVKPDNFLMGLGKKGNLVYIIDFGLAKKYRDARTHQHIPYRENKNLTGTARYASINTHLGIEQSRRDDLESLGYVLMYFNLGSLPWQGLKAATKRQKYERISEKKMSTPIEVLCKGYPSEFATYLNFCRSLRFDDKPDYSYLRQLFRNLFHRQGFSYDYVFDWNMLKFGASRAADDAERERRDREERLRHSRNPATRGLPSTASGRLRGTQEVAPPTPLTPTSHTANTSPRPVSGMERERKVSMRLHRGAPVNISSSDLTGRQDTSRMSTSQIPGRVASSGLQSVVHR

The experiment deals with human CK1delta CK1 Kinase, CSNK1D (gene 1453) (UniProt P48730). Briefly: ERF_TW_ENZ_hCSNK1D: Eurofins (ERF) Enzymatic Radiometric [10 uM ATP] Assay for human CK1delta CK1 Kinase. The procedure:
ERF_TW_ENZ_hCSNK1D is a biochemical, single-readout assay that uses extracted gene-proteins in a cell-free assay. Measurements were taken 0.5 hour after chemical dosing in a 96-well plate. See CK1delta Human CK1 Kinase Enzymatic Radiometric Assay [10 uM ATP], Panlabs.ERF_TW_ENZ_hCSNK1D is an assay component calculated from the ERF_TW_ENZ_hCSNK1D assay. It is designed to measure enzyme activity using a type of enzyme reporter as detected by scintillation counting with radiometry technology.Data from the assay component ERF_TW_ENZ_hCSNK1D was analyzed at the assay endpoint, ERF_TW_ENZ_hCSNK1D, in the positive analysis fitting direction relative to DMSO as the negative control and baseline of activity. Using a type of enzyme reporter, loss-of-signal activity can be used to understand changes in enzymatic activity as they relate to gene CSNK1D. To generalize the intended target to other relatable targets, this assay endpoint is annotated to the kinase intended target family, where the subfamily is serine/threonine kinase.
CK1d (h) is incubated with 8 mM MOPS pH 7.0, 0.2 mM EDTA, 200 uM KRRRALS(p)VASLPGL, 10 mM MgAcetate and [gamma-33P]-ATP (specific activity and concentration as required). The reaction is initiated by the addition of the Mg/ATP mix. After incubation for 40 minutes at room temperature, the reaction is stopped by the addition of phosphoric acid to a concentration of 0.5%. […]
Regarding `O=C(/C=C/c1ccc(O)cc1)CC(=O)/C=C/c1ccc(O)cc1`, the AC50 (as a rule, the concentration at which the activity in the assay is half-maximal) was 1.66 µM (active).
